PPC-1+TRAIL kill: kills PPC-1 cancer cells in the presence of TRAIL; PPC-1 cells + TRAIL, ATPLite viability luminescence; cell killing (% activity), % at 4 µM or 5 µM; 220,000 tested, 0.41% active; AID 1443;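 active means cell killing above 50% in the first pass at 4 µM, then a duplicate retest at 5 µM averaging 50% or more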
Peg3 prom inh: Peg3 promoter activity inhibition; 360,000 tested, 1.7% active; inhibition, % at 20 µM; HeLa PEG-Prom luciferase reporter, luminescence, overnight;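 active means inhibition of at least 50% at 20 µM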
C8 TRAIL sens: sensitizes caspase-8 expressing cells to TRAIL | NB7+C8 cells + TRAIL, ATPlite viability luminescence | inhibition (viability loss, TRAIL sensitization), % at 10 µM | 360,000 tested, 1% active;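 active means compounds causing at least 50% loss of cell viability in the single-dose screen, relative to plate controls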
HIF-2a inh: HIF-2a inhibition; inhibition, % at 18.8 µM; 786-0 RCC cells HIF-2a reporter, luciferase luminescence, overnight; 360,000 tested, 0.72% active;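 active means inhibition of the luminescence signal of 40% or more relative to plate controls, in a single-dose primary screen at 18.75 µM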
KKLEB cytotox: reduces viability of KKLEB cystic fibrosis airway cells; KKLEB CF airway cells viability, ATPlite luminescence, overnight; stronger effect = lower value; cells stimulated with P. aeruginosa culture filtrate; activity change (cytotoxicity), % at 5 µM; 360,000 tested, 0.36% active;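 active means corrected activity change at or below -50% at 5 µM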
CF NFkB inh: cystic fibrosis NF-kB activation inhibition; AID 588850; inhibition, % at 5 µM; 360,000 tested, 0.86% active; KKLEB NF-kB-GFP reporter, PAF-induced, GFP fluorescence overnight;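 active means at least 50% inhibition at 5 µM, scaled per plate between neutral and stimulator controls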;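 further: PAF is a Pseudomonas aeruginosa culture filtrate used as stimulus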
Numbers stand for hits; - = inactive; . = no result shown. An excerpt weighted towards active compounds, which were near 3.1% of everything screened.

SMILES	PPC-1+TRAIL kill	Peg3 prom inh	C8 TRAIL sens	HIF-2a inh	KKLEB cytotox	CF NFkB inh
N=c1c2c(n(Cc3ccc(Cl)c(Cl)c3)c3c1CCC3)CCCC2	-	-	65	-	-	-
CCOC(=O)c1ccc(NC(=O)c2nc(SC)ncc2Cl)cc1	.	-	-	-	-	-
Cc1ccc(S(=O)(=O)N2[C@@H](CO)CO[C@H]2CC(=O)c2cccs2)cc1	.	.	-	-	.	.
NC(Cc1ccc(C(F)(F)F)cc1)c1csc(Nc2ccc(S(N)(=O)=O)cc2)n1 (stereo not drawn)	.	-	-	-	-	-
CCOC(=O)[C@]12CCCC=C1N(Cc1ccccc1)C(=O)[C@H](CC(=O)NCCc1ccccc1OC)C2	.	.	-	-	.	.
C/C(=N\NC(=O)COc1ccc(C(C)(C)C)cc1)c1ccc(-n2ccnc2)cc1	-	-	59	-	-	-
CC[C@H](C)[C@@H]1OC(=O)[C@@H](C)[C@@H](CC)NC(=O)[C@H](C)N(C)C(=O)C(C)(C)C(=O)C(C)NC(=O)[C@H](Cc2ccccc2)N(C)C(=O)[C@H](C(C)C)N(C)C(=O)CNC(=O)[C@H](CC(C)C)N(C)C(=O)CNC1=O (stereo partly drawn)	.	87	60	-	-97	91
Cc1ccc(Cl)cc1N1CCN(C(=O)c2noc(C(C)C)c2[N+](=O)[O-])CC1	.	-	95	-	-	-
O=C(O)c1cccc(S(=O)(=O)N2CCN(S(=O)(=O)c3ccc4ccccc4c3)CC2)c1	.	-	-	-	-	-
Cc1cccn2c(=O)c3cc(C(=O)NC4CCCCC4)c(=N)n(Cc4ccccc4)c3nc12	.	54.2	-	-	-	-
Cc1ccc2c(c1)c1c(n2CC(O)CNC2CCCCC2)CCCC1 (stereo not drawn)	-	102	-	-	-	-
COc1ccc2nc(NC(=O)c3ccccc3F)sc2c1	.	-	69	-	-	-
Cc1cc(N/N=C/c2ccccc2)nc(NCc2ccccc2)n1	-	-	55	-	-	-
CCN1CCN(c2ccc(NC(=O)c3ccc(Br)o3)cc2)CC1	.	-	-	-	-	-
COc1ccc(N=C(C)C2=C(O)c3ccccc3C2=O)cc1	63	-	70	-	-	-
CN(C)c1ccc(C=C2SC(=S)NC2=O)cc1	.	-	-	-	-	-
CCCCC[C@@H](C)N1C[C@@H](COCc2ccccc2)Oc2cc(N3CC[C@@H](N(C)C)C3)ccc2S1(=O)=O	.	.	-	-	.	.
Cc1ccccc1C(=O)N1CCN(c2ccc([N+](=O)[O-])c(NCc3cccnc3)c2)CC1	-	-	-	-	-	-
CC(C)(C)c1ccc(OCC(=O)Nc2cccc(S(=O)(=O)NC3=NCCCCC3)c2)cc1	.	-	-	-	-	-
CCOC(=O)c1c(CSC(=N)N)n(-c2ccc(C)cc2)c2cc(Br)c(OC(C)=O)cc12	-	54	93	-	-	-
COc1ccc(C)cc1NC(=O)C1CCCCN1S(=O)(=O)c1ccccc1 (stereo not drawn)	.	-	-	-	-	-
C[C@H](c1ccccc1)N1C[C@H](COCc2ccccc2)Oc2cc(N3CC[C@@H](O)C3)ccc2S1(=O)=O	.	.	-	-	.	.
NC(=O)c1c(N)[nH]c(C(=O)c2ccccc2)c1-c1ccccc1Br	.	.	-	-	.	.
CCOC(=O)N1C/C(=C\c2ccccc2)C(=O)/C(=C/c2ccccc2)C1	-	112.0	-	94.6	-	88.7
Cc1ccc(S(=O)(=O)c2cc3cc(Br)ccc3oc2=O)cc1	-	-	-	-	-	-
SMILES	PPC-1+TRAIL kill	Peg3 prom inh	C8 TRAIL sens	HIF-2a inh	KKLEB cytotox	CF NFkB inh
O=C(c1ccco1)N1CCN(c2ncnc3scc(-c4cccs4)c23)CC1	-	53	-	-	-	-
O=C(OCC(=O)N1CCc2ccccc2C1)c1ccc(Cl)c([N+](=O)[O-])c1	.	99	-	-	-	-
CC(C)(C)c1ccc2c(c1)OC(C(=O)N/N=C\c1ccncc1)CO2 (stereo not drawn)	-	-	-	-	-	-
O=C(CCc1ccccc1)N/N=C/c1cc(Br)ccc1O	-	-	55	-	-	-
O=C(N/N=C/c1ccc(-c2cccc(C(F)(F)F)c2)o1)c1cccc(F)c1	-	-	72.9	-	-	-
COc1ccc(Cc2nnc(N/N=C/c3ccc(O)cc3)[nH]c2=O)cc1OC	-	59	61	-	-	-
Fc1cccc(F)c1/C=C/c1ccc2ccccc2n1	-	-	58	-	-	-
COc1ccc(/C(C)=N/OCC(=O)N=Nc2c(O)[nH]c3ccc(Br)cc23)cc1	-	-	-	-	-53	-
COc1ccc(OCc2nnc(SCC(=O)N3C(C)CCCC3C)o2)cc1 (stereo not drawn)	.	-	-	-	-	-
CCn1c(C)nc2cc(NC(=O)Nc3cccc(C(C)=O)c3)ccc21	.	-	56	-	-	-
CC1(C)C=Cc2c(ccc3c2OC[C@H](c2ccc(O)cc2O)C3)O1	.	-	-	-	-	-
CC1CCCC(NC(=O)CSc2ccc(F)cc2)C1C (stereo not drawn)	-	-	-	-	-	-
N=c1c2c(n(Cc3ccc(Br)cc3)c3c1CCC3)CCCC2	-	-	-	-	-59	-
COc1cc(/C=C/C(=O)OCC(=O)NCCc2ccc(S(N)(=O)=O)cc2)ccc1OCC#N	.	-	-	-	-	-
Cc1cc(C)n(-c2nc(SCCN(C)C)c3c4c(sc3n2)CCCC4)n1	-	82.6	-	-	-	-
CCCOc1cccc(-c2cc(C(=O)NNC(=S)NCC)c3ccccc3n2)c1	-	-	-	-	-	-
CCOc1cc(C=NNC(=O)N(c2ccccc2)c2ccccc2)ccc1O	.	-	62.6	-	-	-
CCCCNc1nc(N)nc(-c2cc(Cl)ccc2O)n1	-	-	-	-	-	82
CCCc1nc2nc(C)c(NS(=O)(=O)c3ccc(C4CCCCC4)cc3)c(=O)n2[nH]1	.	-	-	-	-	-
O=C(N/N=C/c1ccc[nH]1)c1c[nH]c2ccccc12	.	-	78	-	-	-
Cc1ccsc1/C=C/c1ccc2ccccc2n1	-	-	56	-	-	-
CCOc1cc(C(c2c(C)[nH][nH]c2=O)c2c(C)[nH][nH]c2=O)ccc1OCc1ccc([N+](=O)[O-])cc1	-	-	-	-	-	-
CC1CCN(CCCNC(=O)c2cc3c(Cl)nc4ccccc4c3s2)CC1	-	53	-	-	-	-
Cc1ccc(O)c(C=Nc2cc(C)ccc2O)c1	-	-	-	-	-	-
COc1cccc(NC(=O)c2ccc3c(c2)OCO3)c1	.	-	53.2	-	-	-
O=C(CSc1nnc(-c2ccccc2)n1-c1ccccc1)NCc1ccco1	-	-	-	-	-	-
Cc1ccc(C2=C(O)C(=O)C(c3ccc(C)cc3)=C(O)C2=O)cc1	.	-	-	-	-	55.6
Nc1sc(-c2ccccc2)cc1C(=O)N1CCN(c2ccccc2)CC1	.	.	-	-	.	.
O=C(Nc1nc(-c2ccccn2)cs1)c1ccc(Cl)s1	-	-	-	-	-	-

Bioassay records from PubChem.
